Laboratory results from PubChem BioAssay AID652154 (Broad Institute, 2013).
The campaign covered roughly 360,000 compounds. About 4,200 (1.2%) were called active.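 The calls were made as follows: active = mean replicate inhibition at least 60% with every replicate also reaching 60%; inconclusive = only one of the two criteria is met; inactive = mean below 60% and not all replicates reaching 60%.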 The list comes from a sample in which actives are over-represented; it also holds similar structures and randomly drawn compounds.

assay: PAX8 transcriptional activity inhibition in RMG-I – RMG-I cells, luciferase, single concentration, primary screen (AID 652154); details: RMG-I TPO-luciferase reporter, SteadyGlo, 24 h; at 12.6 µM; active compounds read high;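 also: luciferase light reporting Pax8 driven TPO promoter activity; plate controls were median of neutral control wells for no effect and mitoxantrone controls for full effect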

| Compound | inhibition |
| --- | --- |
| C[C@@H]1CN([C@H](C)CO)C(=O)c2cc(NC(=O)CCCN(C)C)ccc2O[C@@H](C)CCCCO[C@H]1CN(C)CC1CCCCC1 | -3.49% (inactive) |
| COc1cc(/C=N/Nc2ccc(C)cc2)cc(Br)c1O | -15% (inactive) |
| C[C@@H]1CCCCO[C@@H](CN(C)Cc2ccncc2)[C@H](C)CN([C@H](C)CO)C(=O)c2cc(NC(=O)NC3CCCCC3)ccc2O1 | 8.64% (inactive) |
| CN1CCCCC(NC(=O)C(C)(C)C)C1=O (stereo not drawn) | 8.76% (inactive) |
| C[C@@H]1CN([C@H](C)CO)C(=O)c2cccc(NC(=O)Nc3ccccc3)c2O[C@@H]1CN(C)C(=O)NC1CCCCC1 | 9.31% (inactive) |
| C[C@H]1CCCCO[C@@H](CN(C)S(=O)(=O)c2cccs2)[C@@H](C)CN([C@@H](C)CO)C(=O)c2cc(NS(=O)(=O)c3ccc(Cl)cc3)ccc2O1 | 78.6% (active) |
| O=C(C1CCC1)N1CCCCN2[C@H](CO)[C@H](c3ccc(-c4cccc(F)c4)cc3)[C@@H]2C1 | -30.2% (inactive) |
| Cc1c(C)n(Cc2ccc(Cl)cc2)c2ccc(C(=O)NCCCN3CCOCC3)cc12 | 15.4% (inactive) |
| CC(C)NC(=O)N(C)C[C@H]1OCCCC[C@H](C)Oc2ccc(NS(=O)(=O)c3cccs3)cc2C(=O)N([C@H](C)CO)C[C@@H]1C | -10.4% (inactive) |
| COCCNC(=O)C[C@H]1CC[C@H](NS(=O)(=O)c2ccc(C)cc2)[C@@H](CO)O1 | -3.36% (inactive) |
| CNC[C@@H]1Oc2cc(C#CC3(O)CCCC3)ccc2S(=O)(=O)N([C@@H](C)CO)C[C@H]1C | 9.72% (inactive) |
| COCC#Cc1ccc2c(c1)O[C@H](CN(C)Cc1ccc3c(c1)OCO3)[C@H](C)CN([C@H](C)CO)S2(=O)=O | 0.398% (inactive) |
| COc1ccc(-c2cc(C(F)(F)F)nc(S(C)(=O)=O)n2)cc1OC | 122% (active) |
| Cc1ccc(S(=O)(=O)Nc2ccc3c(c2)C(=O)N([C@H](C)CO)C[C@@H](C)[C@H](CN(C)C(=O)Nc2ccc(C(F)(F)F)cc2)OCCCC[C@H](C)O3)cc1 | 54.1% (inactive) |
| C=CC[C@H](CC(=O)NCCO)C(=O)N[C@@H](COC(=O)[C@@H](CC=C)Cc1ccc(F)cc1)Cc1c[nH]c2ccccc12 | 8.97% (inactive) |
| O=C(Cc1ccccc1)N1C[C@@H]2[C@H](c3ccccc31)[C@@H](CO)N2C(=O)C1CCOCC1 | 10.4% (inactive) |
| CC(C)(COC(=O)Nc1ccccc1)COC(=O)Nc1ccccc1 | -10.7% (inactive) |
| C[C@H](O)C#Cc1ccc2c(c1)O[C@@H](CN(C)Cc1cncnc1)[C@H](C)CN([C@H](C)CO)S2(=O)=O | 8.97% (inactive) |
| Cn1c(CCN2CCN(c3ccccn3)CC2)nc2cc(NS(=O)(=O)c3ccc(F)cc3)ccc21 | 50.3% (inactive) |
| COc1ccc(C#Cc2ccc3c(c2)[C@]2(C(=O)N3)[C@H](c3ccccc3OCCO)N3[C@H](c4ccccc4)[C@H](c4ccccc4)OC(=O)[C@H]3[C@@H]2C(=O)N2CCCCCCC2)cc1 | 0.581% (inactive) |
| Cc1ccc(S(=O)(=O)N(C)C[C@H]2OCCCC[C@@H](C)Oc3ccc(NS(C)(=O)=O)cc3C(=O)N([C@H](C)CO)C[C@@H]2C)cc1 | -9.1% (inactive) |
| Cc1ccc(S(=O)(=O)Nc2ccc3c(c2)C(=O)N([C@@H](C)CO)C[C@@H](C)[C@H](CN(C)Cc2ccc(C(F)(F)F)cc2)O3)cc1 | 10.1% (inactive) |
| O=C([C@H]1[C@H](CO)[C@H]2Cn3c(ccc(C4=CCCC4)c3=O)[C@@H]1N2C(=O)c1ccncc1)N1CCCCC1 | 0.28% (inactive) |

| Compound | inhibition |
| --- | --- |
| COCC(=O)N(C[C@H]1N[C@H](CO)[C@H]1c1ccc(C2=CCCCC2)cc1)C(C)C | 2.09% (inactive) |
| C[C@@H]1CN([C@H](C)CO)C(=O)Cc2cc(NS(C)(=O)=O)ccc2O[C@H]1CN(C)S(=O)(=O)c1ccccc1 | -11.5% (inactive) |
| NS(=O)(=O)c1ccc(CCNC(=O)CN2C(=O)c3ccccc3S2(=O)=O)cc1 | 0.854% (inactive) |
| COc1ccc(Cl)cc1C(=O)NNC(=O)c1nc2nc(C)cc(C)n2n1 | -17.5% (inactive) |
| Cc1noc(C)c1NC(=O)N(C)C[C@H]1Oc2ccc(NC(=O)C3CCCCC3)cc2CC(=O)N([C@@H](C)CO)C[C@H]1C | -10.9% (inactive) |
| C[C@@H]1CN([C@@H](C)CO)S(=O)(=O)c2ccc(/C=C/c3ccccc3)cc2O[C@H]1CN(C)Cc1ccccc1 | 11.4% (inactive) |
| C=CCC[C@@H](Cc1ccc(F)cc1)C(=O)OC[C@H](Cc1c[nH]c2ccccc12)NC(=O)[C@@H](CC=C)CC(=O)N(CCO)Cc1ccccc1 | 75.3% (active) |
| C[C@@H]1CN([C@H](C)CO)C(=O)c2cc(C3=CCCCC3)cnc2O[C@@H]1CN(C)C(=O)c1ccc2c(c1)OCO2 | -9.44% (inactive) |
| O=C(O)c1cc(S(=O)(=O)N(Cc2ccccc2)c2cccc(C(F)(F)F)c2)ccc1Cl | -20% (inactive) |
| O=C(c1cccc(F)c1)N1CCCCN2[C@H](CO)[C@@H](c3ccc(-c4cncnc4)cc3)[C@H]2C1 | -27.3% (inactive) |
| Cc1ccc(C)c(S(=O)(=O)N2CCN(CC(=O)Nc3ccc([N+](=O)[O-])cc3)CC2)c1 | 6.46% (inactive) |
| COc1cccc(C(=O)Nc2nnc(S(=O)(=O)N(C)c3ccccc3)s2)c1 | 2.52% (inactive) |
| Cc1noc(C)c1NC(=O)Nc1ccc2c(c1)C(=O)N([C@@H](C)CO)C[C@@H](C)[C@H](CN(C)C(=O)Nc1ccc(C(F)(F)F)cc1)OCCCC[C@@H](C)O2 | -4.84% (inactive) |
| COC(=O)Cn1c(O)c(N=NC(=O)OC)c2ccccc21 | 8.64% (inactive) |
| C[C@H](CO)N1C[C@H](C)[C@@H](CN(C)C(=O)Nc2ccc3c(c2)OCO3)OCCCC[C@H](C)Oc2ccc(NC(=O)Nc3ccc4c(c3)OCO4)cc2C1=O | 12% (inactive) |
| O=C(C1CCOCC1)N1C[C@H]2[C@@H](c3ccccc31)[C@@H](CO)N2Cc1ccccc1F | -11.6% (inactive) |
| Cc1noc(/C=C/N(C)C)c1S(=O)(=O)N1CCCC(C(=O)NCc2ccco2)C1 (stereo not drawn) | 38.6% (inactive) |
| COc1cc2c(cc1OC)CN(C(=O)c1ccc(S(=O)(=O)N3CCCCCC3)cc1)CC2 | 11.3% (inactive) |
| C[C@@H]1CN([C@@H](C)CO)S(=O)(=O)c2ccc(C#CCN(C)C)cc2O[C@@H]1CN(C)S(=O)(=O)c1cccc(F)c1 | -15.8% (inactive) |
| CN(c1ccccc1)S(=O)(=O)c1cc(C(=O)OCC(=O)N2CCN(C(=O)c3ccco3)CC2)ccc1Cl | 80.9% (active) |
| Cc1ccccc1S(=O)(=O)N[C@@H]1CC[C@@H](CCNS(=O)(=O)c2cccc(F)c2)O[C@H]1CO | 20.4% (inactive) |
| O=C(C[C@H]1C[C@@H]2c3cc(NC(=O)c4cccnc4)ccc3O[C@@H]2[C@@H](CO)O1)NCc1ccccc1F | -5.11% (inactive) |
| Cc1ccccc1S(=O)(=O)N1CC[C@H]2[C@H](CO)Nc3ccc(-c4cccc(F)c4)cc3[C@H]21 | -9.62% (inactive) |

| Compound | inhibition |
| --- | --- |
| CC(OC(=O)/C=C/c1ccccc1)C(=O)NC1CCCCC1C (stereo not drawn) | -9.75% (inactive) |
| CCOC(=O)c1ccc(NC(=O)c2nc[nH]c2C(=O)N[C@@H](CCCCNC(=O)OC(C)(C)C)C(=O)OC(C)(C)C)cc1 | 11.1% (inactive) |
| COc1ccnc(Oc2ccccc2)n1 | -3.33% (inactive) |
| CC(C)NC(=O)Nc1ccc2c(c1)C(=O)N([C@@H](C)CO)C[C@@H](C)[C@@H](CN(C)C(=O)Nc1ccc(C(F)(F)F)cc1)OCCCC[C@H](C)O2 | -21.5% (inactive) |
| O=C(C[C@H]1CC[C@@H](NC(=O)Nc2ccc(C(F)(F)F)cc2)[C@H](CO)O1)NCc1cc(F)cc(F)c1 | -5.75% (inactive) |
| Cn1cnc(CCNC(=O)[C@H]2[C@H](CO)[C@H]3Cn4c(cccc4=O)[C@H]3N2C(=O)Nc2ccccc2)c1 | -6.72% (inactive) |
| Cn1c(CCN2CCCC2)nc2cc(NS(=O)(=O)c3ccccc3)ccc21 | 119% (active) |
| C[C@@H]1CN([C@H](C)CO)C(=O)c2cc(NC(=O)C3CCCCC3)ccc2O[C@H]1CN(C)C(=O)Nc1ccccc1 | 9.45% (inactive) |
| Cc1ccc(C)c(N2CCN(C(=O)CCCCCn3c(=S)[nH]c4ccc(N5CCOCC5)cc4c3=O)CC2)c1 | 95% (active) |
| CC(=O)N1[C@@H](CO)[C@@H]2c3ccccc3N(S(=O)(=O)c3ccccc3)C[C@@H]21 | 7.26% (inactive) |
| C[C@@H]1CCCCO[C@@H](CN(C)Cc2ccccc2)[C@H](C)CN([C@H](C)CO)C(=O)c2cc(NC(=O)Nc3cccc4ccccc34)ccc2O1 | 73.4% (active) |
| O=C(CCc1c[nH]c2ccccc12)NCCOc1ccccc1 | -5.95% (inactive) |
| CC(=O)Nc1cccc(NC(=O)c2ccc3c(c2)CCN3S(C)(=O)=O)c1 | -7.18% (inactive) |
| CCC(=O)Nc1ccc2c(c1)OC[C@H](C)N(C(=O)Cc1cccnc1)C[C@@H](C)[C@@H](OC)CN(C)C2=O | 19.9% (inactive) |
| O=C(c1cccnc1)N1CC[C@@H]2[C@@H](CO)Nc3ccc(-c4ccccc4)cc3[C@@H]21 | 1.4% (inactive) |
| CCOc1ccc(/C=C/C(=O)N(CC)CC(=O)NCc2cccs2)cc1OC | 10.8% (inactive) |
| CC(=O)Nc1ccc2c(c1)C(=O)N(C)[C@@H]1CC[C@@H](CC(=O)NCC3CCCCC3)O[C@@H]1CO2 | -4.32% (inactive) |
| COc1cccc(-c2ccc([C@@H]3[C@@H](CO)N(C(=O)c4ccccn4)[C@H]3C#N)cc2)c1 | -77.2% (inactive) |
| CCc1cccc(NC(=O)O[C@H]2[C@H](OC(=O)Nc3ccccc3-c3ccccc3)[C@H](OC(=O)Nc3ccccc3-c3ccccc3)[C@@H](OC)O[C@@H]2CO)c1 | 43.4% (inactive) |
| O=C(C1CCC1)N1CCCCN2[C@H](CO)[C@H](c3ccc(-c4cccc(F)c4)cc3)[C@H]2C1 | 84.3% (active) |
| Oc1ccc2ccccc2c1N=Nc1nccs1 | 90.5% (active) |
| CCC(=O)N1[C@@H]2c3ccc(-c4ccc(F)cc4)c(=O)n3C[C@H]1[C@H](CO)[C@H]2C(=O)N(C)C | 7.01% (inactive) |
